In ChEMBL document CHEMBL1961873, “Compounds: GSK PKIS; Assays: Nanosyn kinase panel” (2012):

How the values were obtained:
[1] = biological target: 5'-AMP-activated protein kinase catalytic subunit alpha-2 (Homo sapiens) (UniProt P54646); details: at 1 µM
[2] = biological target: T1, NUAK family SNF1-like kinase 1 (Homo sapiens) (UniProt O60285); details: at 0.1 µM
T1 sequence (whole entry): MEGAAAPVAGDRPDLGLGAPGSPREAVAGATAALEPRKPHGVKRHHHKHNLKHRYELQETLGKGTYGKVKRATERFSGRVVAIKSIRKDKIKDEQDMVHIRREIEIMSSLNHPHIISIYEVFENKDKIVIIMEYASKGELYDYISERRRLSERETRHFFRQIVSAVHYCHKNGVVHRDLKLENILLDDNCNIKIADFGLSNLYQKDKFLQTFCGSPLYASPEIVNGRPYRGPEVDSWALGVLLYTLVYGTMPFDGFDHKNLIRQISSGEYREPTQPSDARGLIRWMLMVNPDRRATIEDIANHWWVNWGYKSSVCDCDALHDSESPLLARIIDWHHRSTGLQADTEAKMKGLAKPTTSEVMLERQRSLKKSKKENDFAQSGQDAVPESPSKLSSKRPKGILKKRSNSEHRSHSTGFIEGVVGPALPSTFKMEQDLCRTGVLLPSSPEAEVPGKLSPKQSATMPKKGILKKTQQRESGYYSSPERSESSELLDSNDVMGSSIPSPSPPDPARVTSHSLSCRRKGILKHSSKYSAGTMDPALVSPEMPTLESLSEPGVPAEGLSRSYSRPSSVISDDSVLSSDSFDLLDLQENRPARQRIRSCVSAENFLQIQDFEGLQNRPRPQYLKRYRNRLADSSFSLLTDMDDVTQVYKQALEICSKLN

[3] = biological target: T1, NUAK family SNF1-like kinase 1 (Homo sapiens); details: at 1 µM
[4] = biological target: T2, Serine/threonine-protein kinase BRSK1 (Homo sapiens) (UniProt Q8TDC3); details: at 0.1 µM
T2 sequence (whole entry): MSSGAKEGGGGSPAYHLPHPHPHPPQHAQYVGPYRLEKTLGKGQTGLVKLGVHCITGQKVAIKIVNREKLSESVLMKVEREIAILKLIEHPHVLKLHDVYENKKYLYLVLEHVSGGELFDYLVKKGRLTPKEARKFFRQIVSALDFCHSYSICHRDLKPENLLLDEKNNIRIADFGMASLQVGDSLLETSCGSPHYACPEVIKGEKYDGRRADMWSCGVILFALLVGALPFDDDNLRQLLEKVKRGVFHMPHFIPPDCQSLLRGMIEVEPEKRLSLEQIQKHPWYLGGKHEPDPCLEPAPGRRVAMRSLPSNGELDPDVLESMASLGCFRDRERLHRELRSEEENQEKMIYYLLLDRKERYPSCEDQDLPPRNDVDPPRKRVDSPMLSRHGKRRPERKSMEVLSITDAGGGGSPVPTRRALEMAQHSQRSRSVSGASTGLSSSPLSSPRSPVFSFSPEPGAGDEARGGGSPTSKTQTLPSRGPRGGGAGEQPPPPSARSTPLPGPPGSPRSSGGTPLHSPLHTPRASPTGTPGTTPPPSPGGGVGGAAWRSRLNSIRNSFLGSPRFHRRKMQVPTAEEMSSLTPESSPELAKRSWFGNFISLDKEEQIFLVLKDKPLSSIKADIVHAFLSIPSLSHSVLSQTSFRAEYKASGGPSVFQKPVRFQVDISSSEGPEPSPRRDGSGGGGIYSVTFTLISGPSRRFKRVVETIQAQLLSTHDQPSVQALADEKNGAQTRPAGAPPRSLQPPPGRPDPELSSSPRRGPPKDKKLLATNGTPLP

[5] = biological target: T2, Serine/threonine-protein kinase BRSK1 (Homo sapiens); details: at 1 µM
[6] = biological target: T3, Serine/threonine-protein kinase BRSK2 (Homo sapiens) (UniProt Q8IWQ3); details: at 0.1 µM
T3 sequence (whole entry): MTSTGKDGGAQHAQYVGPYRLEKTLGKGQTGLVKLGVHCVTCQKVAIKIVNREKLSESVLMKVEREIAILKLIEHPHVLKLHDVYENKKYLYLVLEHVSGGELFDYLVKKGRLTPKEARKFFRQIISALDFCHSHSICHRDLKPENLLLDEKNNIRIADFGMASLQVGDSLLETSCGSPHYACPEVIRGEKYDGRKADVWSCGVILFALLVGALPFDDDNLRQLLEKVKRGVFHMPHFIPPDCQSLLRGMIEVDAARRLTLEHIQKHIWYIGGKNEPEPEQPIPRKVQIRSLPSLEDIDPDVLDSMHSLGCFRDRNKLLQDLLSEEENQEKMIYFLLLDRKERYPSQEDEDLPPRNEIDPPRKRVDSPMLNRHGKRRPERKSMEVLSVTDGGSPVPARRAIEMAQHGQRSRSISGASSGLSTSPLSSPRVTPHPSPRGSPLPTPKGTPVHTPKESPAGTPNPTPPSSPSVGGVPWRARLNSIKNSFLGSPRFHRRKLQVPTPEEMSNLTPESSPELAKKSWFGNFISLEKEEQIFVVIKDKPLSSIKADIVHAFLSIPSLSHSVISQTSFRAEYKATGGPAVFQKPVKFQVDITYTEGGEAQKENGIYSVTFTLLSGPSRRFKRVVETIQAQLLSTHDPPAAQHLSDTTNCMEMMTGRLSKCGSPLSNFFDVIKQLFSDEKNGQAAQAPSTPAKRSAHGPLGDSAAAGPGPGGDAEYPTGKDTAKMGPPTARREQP

[7] = biological target: T3, Serine/threonine-protein kinase BRSK2 (Homo sapiens); details: at 1 µM
[8] = biological target: Calcium/calmodulin-dependent protein kinase type 1D (Homo sapiens) (UniProt Q8IU85); details: at 0.1 µM
Chain of Calcium/calmodulin-dependent protein kinase type 1D (Homo sapiens) (Q8IU85 whole entry, looked up): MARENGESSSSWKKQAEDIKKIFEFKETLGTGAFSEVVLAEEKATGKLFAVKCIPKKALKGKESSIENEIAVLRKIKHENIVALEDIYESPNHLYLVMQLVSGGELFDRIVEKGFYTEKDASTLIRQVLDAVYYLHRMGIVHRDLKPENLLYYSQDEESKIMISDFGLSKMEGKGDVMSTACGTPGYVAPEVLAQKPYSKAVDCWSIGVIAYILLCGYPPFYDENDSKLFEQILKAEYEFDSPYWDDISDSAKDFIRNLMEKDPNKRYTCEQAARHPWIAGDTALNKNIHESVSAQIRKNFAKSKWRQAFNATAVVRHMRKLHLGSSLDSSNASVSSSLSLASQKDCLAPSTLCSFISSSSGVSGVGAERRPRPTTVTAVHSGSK

[9] = biological target: Calcium/calmodulin-dependent protein kinase type 1D (Homo sapiens) (UniProt Q8IU85); details: at 1 µM
[10] = biological target: Calcium/calmodulin-dependent protein kinase type II subunit alpha (Homo sapiens) (UniProt Q9UQM7); details: at 0.1 µM
Chain of Calcium/calmodulin-dependent protein kinase type II subunit alpha (Homo sapiens) (Q9UQM7 whole entry): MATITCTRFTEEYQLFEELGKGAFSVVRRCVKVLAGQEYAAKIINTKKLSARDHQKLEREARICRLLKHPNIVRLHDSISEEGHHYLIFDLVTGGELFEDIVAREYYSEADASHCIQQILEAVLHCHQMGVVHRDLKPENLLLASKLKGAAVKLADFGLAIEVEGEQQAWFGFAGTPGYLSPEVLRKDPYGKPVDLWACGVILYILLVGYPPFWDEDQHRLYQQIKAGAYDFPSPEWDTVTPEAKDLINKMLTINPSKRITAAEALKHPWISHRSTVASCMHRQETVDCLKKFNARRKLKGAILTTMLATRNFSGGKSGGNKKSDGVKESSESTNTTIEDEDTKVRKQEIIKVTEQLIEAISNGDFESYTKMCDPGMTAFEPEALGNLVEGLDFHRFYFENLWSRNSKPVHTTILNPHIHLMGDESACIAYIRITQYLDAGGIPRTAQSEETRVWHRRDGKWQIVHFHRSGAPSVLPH

[11] = biological target: Calcium/calmodulin-dependent protein kinase type II subunit alpha (Homo sapiens) (UniProt Q9UQM7); details: at 1 µM
[12] = biological target: Calcium/calmodulin-dependent protein kinase type II subunit delta (Homo sapiens) (UniProt Q13557); details: at 0.1 µM
Chain of Calcium/calmodulin-dependent protein kinase type II subunit delta (Homo sapiens) (Q13557 whole entry): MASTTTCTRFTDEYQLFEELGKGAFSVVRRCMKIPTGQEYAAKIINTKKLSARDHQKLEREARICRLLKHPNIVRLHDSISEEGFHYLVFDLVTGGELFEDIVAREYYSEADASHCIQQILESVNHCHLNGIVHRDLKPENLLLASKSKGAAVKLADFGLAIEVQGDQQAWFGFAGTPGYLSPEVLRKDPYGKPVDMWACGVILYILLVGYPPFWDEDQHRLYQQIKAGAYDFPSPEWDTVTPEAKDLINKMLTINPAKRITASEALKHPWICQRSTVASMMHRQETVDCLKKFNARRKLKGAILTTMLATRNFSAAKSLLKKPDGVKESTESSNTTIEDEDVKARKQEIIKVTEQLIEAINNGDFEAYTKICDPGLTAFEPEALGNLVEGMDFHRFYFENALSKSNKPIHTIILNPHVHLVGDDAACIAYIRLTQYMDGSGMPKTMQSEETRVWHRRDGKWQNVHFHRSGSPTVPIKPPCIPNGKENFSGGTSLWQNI

[13] = biological target: Calcium/calmodulin-dependent protein kinase type II subunit delta (Homo sapiens) (UniProt Q13557); details: at 1 µM
[14] = biological target: T4, Calcium/calmodulin-dependent protein kinase type IV (Homo sapiens) (UniProt Q16566); details: at 0.1 µM
T4 sequence (whole entry): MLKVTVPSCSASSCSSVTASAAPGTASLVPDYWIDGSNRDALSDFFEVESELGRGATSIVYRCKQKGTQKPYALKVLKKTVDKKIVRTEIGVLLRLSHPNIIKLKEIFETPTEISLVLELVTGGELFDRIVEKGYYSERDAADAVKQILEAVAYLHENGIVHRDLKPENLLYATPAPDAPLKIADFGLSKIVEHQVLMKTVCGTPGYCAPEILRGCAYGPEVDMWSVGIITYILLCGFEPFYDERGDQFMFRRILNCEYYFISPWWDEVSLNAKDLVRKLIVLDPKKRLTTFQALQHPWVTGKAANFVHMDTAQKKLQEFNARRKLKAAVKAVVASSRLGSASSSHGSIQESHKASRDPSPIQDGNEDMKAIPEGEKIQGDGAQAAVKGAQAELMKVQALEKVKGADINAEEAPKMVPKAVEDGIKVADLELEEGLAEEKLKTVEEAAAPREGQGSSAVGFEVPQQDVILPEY

[15] = biological target: T4, Calcium/calmodulin-dependent protein kinase type IV (Homo sapiens); details: at 1 µM
[16] = biological target: T5, Serine/threonine-protein kinase Chk1 (Homo sapiens) (UniProt O14757); details: at 0.1 µM
T5 sequence (whole entry): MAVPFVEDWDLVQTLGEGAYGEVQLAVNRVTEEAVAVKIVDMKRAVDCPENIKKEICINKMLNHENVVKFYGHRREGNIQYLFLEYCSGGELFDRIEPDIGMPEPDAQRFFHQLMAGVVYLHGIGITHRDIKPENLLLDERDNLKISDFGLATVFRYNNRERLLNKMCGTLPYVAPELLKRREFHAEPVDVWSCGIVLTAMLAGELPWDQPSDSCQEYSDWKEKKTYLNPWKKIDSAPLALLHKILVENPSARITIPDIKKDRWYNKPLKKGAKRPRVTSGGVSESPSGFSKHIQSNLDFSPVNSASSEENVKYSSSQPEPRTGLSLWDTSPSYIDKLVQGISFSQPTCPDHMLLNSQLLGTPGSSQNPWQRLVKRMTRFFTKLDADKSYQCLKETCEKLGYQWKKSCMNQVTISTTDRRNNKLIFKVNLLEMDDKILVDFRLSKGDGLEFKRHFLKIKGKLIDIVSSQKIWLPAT

[17] = biological target: T5, Serine/threonine-protein kinase Chk1 (Homo sapiens); details: at 1 µM
[18] = biological target: Serine/threonine-protein kinase Chk2 (Homo sapiens) (UniProt O96017); details: at 0.1 µM
Chain of Serine/threonine-protein kinase Chk2 (Homo sapiens) (O96017 whole entry): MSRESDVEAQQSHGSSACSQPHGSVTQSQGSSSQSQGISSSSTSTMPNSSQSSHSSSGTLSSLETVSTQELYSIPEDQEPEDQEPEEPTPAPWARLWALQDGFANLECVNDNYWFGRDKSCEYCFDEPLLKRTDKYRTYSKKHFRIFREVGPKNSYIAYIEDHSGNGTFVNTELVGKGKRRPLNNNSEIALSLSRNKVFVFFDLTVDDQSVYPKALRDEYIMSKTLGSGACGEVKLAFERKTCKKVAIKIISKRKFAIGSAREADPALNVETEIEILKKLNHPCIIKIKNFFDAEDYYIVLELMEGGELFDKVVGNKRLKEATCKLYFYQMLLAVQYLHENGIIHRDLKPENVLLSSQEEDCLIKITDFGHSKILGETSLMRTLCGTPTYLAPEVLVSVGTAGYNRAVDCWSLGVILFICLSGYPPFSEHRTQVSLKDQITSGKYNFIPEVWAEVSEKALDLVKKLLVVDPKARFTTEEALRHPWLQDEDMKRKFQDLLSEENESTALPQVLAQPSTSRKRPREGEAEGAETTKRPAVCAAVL

[19] = biological target: Serine/threonine-protein kinase Chk2 (Homo sapiens) (UniProt O96017); details: at 1 µM
[20] = biological target: Death-associated protein kinase 1 (Homo sapiens) (UniProt P53355); details: at 0.1 µM;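 further: reported figure is the mean inhibition of DAPK1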
Chain of Death-associated protein kinase 1 (Homo sapiens) (P53355 whole entry, looked up): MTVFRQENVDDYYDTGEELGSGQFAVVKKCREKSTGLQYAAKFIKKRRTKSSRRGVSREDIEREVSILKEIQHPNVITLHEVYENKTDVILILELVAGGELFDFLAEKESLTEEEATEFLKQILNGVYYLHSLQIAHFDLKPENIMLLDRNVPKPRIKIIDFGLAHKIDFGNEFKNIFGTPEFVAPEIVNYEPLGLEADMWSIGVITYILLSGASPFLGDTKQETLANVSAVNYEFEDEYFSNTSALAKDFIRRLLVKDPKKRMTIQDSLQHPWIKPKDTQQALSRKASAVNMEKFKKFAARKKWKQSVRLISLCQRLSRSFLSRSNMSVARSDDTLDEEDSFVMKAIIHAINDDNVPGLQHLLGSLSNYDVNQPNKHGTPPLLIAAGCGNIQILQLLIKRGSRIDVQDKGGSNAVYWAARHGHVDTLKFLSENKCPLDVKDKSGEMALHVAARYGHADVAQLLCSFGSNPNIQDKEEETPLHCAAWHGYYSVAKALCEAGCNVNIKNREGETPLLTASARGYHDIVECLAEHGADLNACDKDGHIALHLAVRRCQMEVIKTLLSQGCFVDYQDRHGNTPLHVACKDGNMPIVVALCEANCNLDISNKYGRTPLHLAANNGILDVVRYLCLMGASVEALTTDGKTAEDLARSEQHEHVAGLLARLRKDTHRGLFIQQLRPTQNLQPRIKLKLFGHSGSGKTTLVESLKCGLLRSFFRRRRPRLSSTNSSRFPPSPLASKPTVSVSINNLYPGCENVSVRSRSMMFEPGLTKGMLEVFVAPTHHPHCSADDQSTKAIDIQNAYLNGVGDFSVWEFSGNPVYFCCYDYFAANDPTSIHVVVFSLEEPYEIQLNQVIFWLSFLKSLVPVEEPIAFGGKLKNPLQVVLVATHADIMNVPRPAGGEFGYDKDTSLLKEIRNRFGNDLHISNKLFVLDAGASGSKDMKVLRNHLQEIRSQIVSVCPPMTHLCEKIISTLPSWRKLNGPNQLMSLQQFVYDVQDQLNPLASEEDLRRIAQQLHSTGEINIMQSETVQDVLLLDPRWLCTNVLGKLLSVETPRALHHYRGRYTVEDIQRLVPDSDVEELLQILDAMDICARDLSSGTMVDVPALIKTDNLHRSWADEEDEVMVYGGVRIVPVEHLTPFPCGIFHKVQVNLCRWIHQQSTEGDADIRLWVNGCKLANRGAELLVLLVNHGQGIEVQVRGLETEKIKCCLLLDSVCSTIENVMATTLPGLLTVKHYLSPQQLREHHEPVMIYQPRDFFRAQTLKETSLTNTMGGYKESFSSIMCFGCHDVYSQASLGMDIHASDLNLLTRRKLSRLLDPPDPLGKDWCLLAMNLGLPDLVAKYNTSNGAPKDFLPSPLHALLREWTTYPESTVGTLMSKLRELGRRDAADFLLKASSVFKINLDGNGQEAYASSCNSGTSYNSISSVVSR

Chain of 5'-AMP-activated protein kinase catalytic subunit alpha-2 (Homo sapiens) (P54646 whole entry, looked up): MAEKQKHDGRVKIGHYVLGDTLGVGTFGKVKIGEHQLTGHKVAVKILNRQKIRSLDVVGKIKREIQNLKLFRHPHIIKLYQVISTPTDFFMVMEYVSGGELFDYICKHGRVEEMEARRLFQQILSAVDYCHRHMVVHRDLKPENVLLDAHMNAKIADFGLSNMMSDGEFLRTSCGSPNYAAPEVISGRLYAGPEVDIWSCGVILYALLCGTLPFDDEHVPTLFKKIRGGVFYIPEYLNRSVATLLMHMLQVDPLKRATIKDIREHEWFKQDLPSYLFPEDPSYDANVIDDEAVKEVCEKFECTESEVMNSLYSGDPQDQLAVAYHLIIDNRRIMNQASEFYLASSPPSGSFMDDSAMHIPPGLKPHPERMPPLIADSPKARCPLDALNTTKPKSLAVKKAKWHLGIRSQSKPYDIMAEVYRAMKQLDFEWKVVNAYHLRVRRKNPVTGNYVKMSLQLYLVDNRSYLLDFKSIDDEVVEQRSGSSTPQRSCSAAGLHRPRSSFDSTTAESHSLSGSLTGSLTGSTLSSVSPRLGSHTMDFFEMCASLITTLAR

SMILES	inhibition [1] [%]	inhibition [2] [%]	inhibition [3] [%]	inhibition [4] [%]	inhibition [5] [%]	inhibition [6] [%]	inhibition [7] [%]	inhibition [8] [%]	inhibition [9] [%]	inhibition [10] [%]	inhibition [11] [%]	inhibition [12] [%]	inhibition [13] [%]	inhibition [14] [%]	inhibition [15] [%]	inhibition [16] [%]	inhibition [17] [%]	inhibition [18] [%]	inhibition [19] [%]	inhibition [20] [%]
COc1ccc(-c2nn3ncccc3c2-c2ccnc(Nc3ccc(Cl)c(C(F)(F)F)c3)n2)cc1	-8.45	-1.07	-2.34	1.4	1.98	2.7	4.49	-0.51	-1.4	1.97	0.35	0.24	-0.01	-1.57	-4.24	-0.59	-3.23	1.35	2.73	1.96
Cc1nnc(-c2ccc(C)c(-c3ccc(C(=O)Nc4cccc(C#N)c4)cc3)c2)o1	2.95	2.98	2.37	0.93	1.01	2.39	4.23	0.65	0.26	1.97	1.16	1.1	1.51	-1.55	-0.84	0.73	0.92	1.03	4.05	3.42
CCn1c(-c2nonc2N)nc2c(N3CCCC3)nccc21	0.77	4.51	0.95	1.14	1.31	1.48	3.56	-0.31	-0.81	-1.53	-3.88	-2.38	-0.97	-0.74	-0.33	2.68	0.57	-2.44	-2.51	0.86
O=C1NC(=O)C(N2CCc3ccccc32)=C1c1ccc(Cl)cc1	5.78	4.44	7.39	3.67	5.07	2.92	3.2	0.76	1.55	4.4	2.12	4.21	5.17	0.68	0.58	9.38	12.7	8.35	8.52	11.1
NC(=O)c1cccc(Nc2nccc(Nc3cccc4[nH]ncc34)n2)c1	11	40.5	80.7	3.32	22	2.15	19.3	0.34	4.12	-4.01	-1.01	-1.68	3.58	1.19	2.27	1.94	44.1	-2.95	9.48	0.17
Cc1cccc(-c2n[nH]cc2-c2ccc3ncccc3n2)n1	1.54	0.78	4.74	0.22	1.97	2.17	2.14	0.56	1.08	-1.03	-0.05	0.08	2.08	1.14	2.81	2.24	1.66	-0.67	-0.16	0.65
CC(=O)Nc1cccc(C#Cc2cncnc2Nc2ccc(OCc3cccc(F)c3)c(Cl)c2)n1	-0.66	2.57	1.97	-1.43	5.34	1.19	5.79	0.41	0.25	0.69	1.27	-0.74	-2.74	-4.11	-7.03	7.14	5.32	3.3	4.37	7.49
CS(=O)(=O)CCNCc1ccc(-c2ccc3ncnc(Nc4ccc(OCc5ccccc5)c(Cl)c4)c3c2)o1	0.49	0.49	1.58	0.43	-0.39	0.27	2.32	-0.75	1.29	-1.33	-1.87	-1.29	1.59	0.2	1.37	-6.61	-6.9	-6.13	-4.43	-9.06
NS(=O)(=O)c1cccc(-c2ccc3c(NC(=O)C4CC4)n[nH]c3c2)c1	-0.49	0.7	1.95	6.3	41.3	12.6	51.8	-0.5	-0.98	-4.43	-3.57	-2.03	-1.61	-0.79	-1.58	3.4	2.13	-2.9	-2.43	1.4
CCn1c(-c2nonc2N)nc2ccncc21	4.28	1.84	4.31	1.52	2.23	1.34	0.91	1.15	1.59	3.93	6.48	2.32	4.41	0.03	1.1	1.89	0.17	1.09	1.49	1.08
NC(=O)c1ccc(-c2nc(-c3ccccn3)c(-c3ccc4c(c3)OCO4)[nH]2)cc1	2.23	0.4	1.15	-0.32	-0.03	0.53	1.06	0.53	0.23	1.86	3.33	1.17	1.87	0.57	0.4	-1.44	2.65	1.07	1.89	2.4
CCn1c(-c2nonc2N)nc2cnc(Oc3cccc(NC(=O)c4ccc(OCCN5CCOCC5)cc4)c3)cc21	3.43	5.2	26.9	1.86	0.26	1.64	2.71	-0.02	2.35	1.46	2.17	1.77	4	2.08	2.49	-8.33	4.37	3.15	13.3	-1.49
Nc1nc(-c2ccccn2)c(-c2ccc3ncccc3n2)s1	3.76	4.24	5.19	-0.41	2.4	0.9	3.83	-0.97	0.3	1.9	2.01	0.62	2.75	-0.73	-1.69	4.2	6.33	2.16	4.44	4.05
